These results are taken from PubChem BioAssay.

Activity calls are given as the source filed them. Unless noted, no rule for the calls is given here.

The nature of experiment [1]: compounds binding Alexa647 anti-His antibody – biochemical, small-molecule microarray, 635 nm fluorescence, artefact control for SMM control protein annotation, primary screen (AID 1128).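 Also: score merges feature fluorescence with signal-to-noise for each printed compound spot.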 Particulars: higher = more signal.
The test system of experiment [2] is Human papillomavirus type 1a E7 protein (residues 1-88). Description: HPV1a E7 small-molecule binders, primary screen, biochemical, small-molecule microarray, residues 1-88, 635 nm (AID 1129). To be noted: small-molecule microarray binding, fluorescence 635 nm; higher = more signal.
The target in experiment [3] is Focal adhesion kinase 1 (Homo sapiens) (UniProt Q05397). Description: PTK2 protein binding on printed compound slides – biochemical, small-molecule microarray, 635/667 nm fluorescence, BSA, DTT, primary screen (AID 1130).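 Also: composite of spot emission at 667 nm and signal to noise over triplicate slides.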 To be noted: 635 nm fluorescence, higher = more signal.
Sequence of Focal adhesion kinase 1 (Homo sapiens) (Q05397 whole entry, looked up): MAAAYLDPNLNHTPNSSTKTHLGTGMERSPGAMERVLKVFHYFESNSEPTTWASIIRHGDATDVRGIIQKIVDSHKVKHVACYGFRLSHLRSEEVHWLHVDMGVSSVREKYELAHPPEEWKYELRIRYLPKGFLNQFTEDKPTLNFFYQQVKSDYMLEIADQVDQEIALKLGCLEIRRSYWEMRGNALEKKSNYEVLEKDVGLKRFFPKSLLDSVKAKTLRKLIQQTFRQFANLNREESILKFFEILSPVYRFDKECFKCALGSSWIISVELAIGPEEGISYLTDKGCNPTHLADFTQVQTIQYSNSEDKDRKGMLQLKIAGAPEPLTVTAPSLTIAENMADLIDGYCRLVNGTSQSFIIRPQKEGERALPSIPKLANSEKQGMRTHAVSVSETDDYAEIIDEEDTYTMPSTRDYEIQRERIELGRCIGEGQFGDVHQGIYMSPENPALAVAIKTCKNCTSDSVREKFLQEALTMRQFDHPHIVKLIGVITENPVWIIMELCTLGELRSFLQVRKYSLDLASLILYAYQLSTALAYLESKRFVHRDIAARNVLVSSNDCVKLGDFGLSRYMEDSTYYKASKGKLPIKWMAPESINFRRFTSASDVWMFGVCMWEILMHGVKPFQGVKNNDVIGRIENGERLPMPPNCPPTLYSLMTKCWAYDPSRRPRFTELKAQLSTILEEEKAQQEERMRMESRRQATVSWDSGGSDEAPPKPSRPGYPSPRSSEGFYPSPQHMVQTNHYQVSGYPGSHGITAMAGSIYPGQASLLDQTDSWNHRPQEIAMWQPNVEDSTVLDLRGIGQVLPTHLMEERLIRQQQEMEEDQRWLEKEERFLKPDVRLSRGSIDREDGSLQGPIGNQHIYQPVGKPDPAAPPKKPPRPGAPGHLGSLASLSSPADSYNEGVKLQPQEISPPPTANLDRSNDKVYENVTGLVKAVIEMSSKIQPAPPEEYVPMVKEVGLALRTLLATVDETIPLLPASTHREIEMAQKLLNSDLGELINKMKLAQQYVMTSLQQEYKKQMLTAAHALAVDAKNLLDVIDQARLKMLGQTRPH
The test system of experiment [4] is Fibrinogen (Alexa647-labelled). Put plainly: Alexa647-fibrinogen binding to printed small molecules – biochemical, small-molecule microarray, 635/667 nm fluorescence, artefact control for SMM control-protein annotation, profiling panel (AID 1131).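 Also: z-score merges 667 nm fluorescence with per-spot signal-to-noise over triplicate slides.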 Particulars: fibrinogen-A647 binding fluorescence, higher = more signal.
The target in experiment [5] is Follistatin (Homo sapiens) (UniProt P19883). Description: FST protein binding to printed compounds – biochemical, small-molecule microarray, 635/667 nm fluorescence, primary screen (AID 1132). Particulars: 635 nm fluorescence, higher = more signal.
Sequence of Follistatin (Homo sapiens) (P19883 whole entry, looked up): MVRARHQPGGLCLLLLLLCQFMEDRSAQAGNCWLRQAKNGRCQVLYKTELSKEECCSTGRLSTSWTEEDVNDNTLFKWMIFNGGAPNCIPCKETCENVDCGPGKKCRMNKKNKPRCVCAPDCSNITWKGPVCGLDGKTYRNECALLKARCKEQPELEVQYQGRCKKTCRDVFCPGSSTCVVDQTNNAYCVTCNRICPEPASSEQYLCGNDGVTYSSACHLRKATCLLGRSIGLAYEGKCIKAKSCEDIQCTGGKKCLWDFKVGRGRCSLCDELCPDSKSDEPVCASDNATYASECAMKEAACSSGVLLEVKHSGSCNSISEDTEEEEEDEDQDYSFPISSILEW
Experiment [6] concerns the target Fibroblast growth factor 2 (Homo sapiens) (UniProt P09038). Put plainly: basic fibroblast growth factor binding to printed compounds – biochemical, small-molecule microarray, 635/667 nm fluorescence, primary screen (AID 1133). To be noted: FGF2, fluorescence 635/667, higher = more signal.
Experiment [7] in a line: JC-1 mitochondrial potential readout, lung cancer cells – cell-based, A549, JC-1 fluorescence, basal, 24 h, 100 nL, profiling panel (AID 1138).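 Also: A549 lung adenocarcinoma cells under basal conditions with no added stimulus; test concentration not given here.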 Particulars: higher = more signal.
For experiment [8], the system named is Lefty1. Put plainly: Lefty1 protein binding to printed compounds – biochemical, small-molecule microarray, 635/667 nm fluorescence, primary screen (AID 1139). To be noted: fluorescence 635/667, higher = more signal.
Experiment [9] relates to wheat germ agglutinin (Triticum aestivum), Alexa647-labelled. Description: Alexa647-WGA lectin binding to printed small molecules – biochemical, small-molecule microarray, 635/667 nm fluorescence, artefact control for SMM control-protein annotation, profiling panel (AID 1140).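 Also: score merges 667 nm feature emission with signal to noise over triplicate slides.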 Particulars: WGA-A647 binding, 635 nm fluorescence, higher = more signal.
In experiment [10] the target is Luciferin 4-monooxygenase (Photinus pyralis) (UniProt P08659). Put plainly: inhibition of purified Photinus pyralis luciferase – biochemical, luminescence, purified enzyme, 2006 set, primary screen (AID 1141).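 Also: cell-free assay with purified firefly luciferase at 100 ng per well in PBS; test concentration not given here.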 To be noted: purified firefly luciferase, SteadyGlo luminescence, 30 min; higher = more signal, called active from +8 up or from −8 down.
Sequence of Luciferin 4-monooxygenase (Photinus pyralis) (P08659 whole entry, looked up): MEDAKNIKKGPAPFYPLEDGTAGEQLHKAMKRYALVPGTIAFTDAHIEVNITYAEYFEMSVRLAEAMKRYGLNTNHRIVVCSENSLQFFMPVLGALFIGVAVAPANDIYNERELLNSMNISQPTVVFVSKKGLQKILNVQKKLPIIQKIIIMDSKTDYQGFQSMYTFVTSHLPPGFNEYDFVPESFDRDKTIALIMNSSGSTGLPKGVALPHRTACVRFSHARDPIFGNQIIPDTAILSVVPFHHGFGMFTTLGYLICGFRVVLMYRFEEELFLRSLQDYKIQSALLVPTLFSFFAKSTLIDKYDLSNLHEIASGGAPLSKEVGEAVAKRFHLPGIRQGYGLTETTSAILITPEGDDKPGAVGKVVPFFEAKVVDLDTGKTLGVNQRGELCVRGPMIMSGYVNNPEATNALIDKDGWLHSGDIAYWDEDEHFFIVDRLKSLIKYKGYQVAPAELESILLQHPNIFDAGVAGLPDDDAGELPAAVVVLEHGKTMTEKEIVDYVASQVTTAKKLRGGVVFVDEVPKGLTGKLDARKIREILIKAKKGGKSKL
The test system of experiment [11] is Wnt5a (protein binding on small-molecule microarray). Description: small molecules binding Wnt5a protein – biophysical, small-molecule microarray, 635/667 nm fluorescence, primary screen (AID 1142).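 Also: fluorescence read at 667 nm with signal to noise per printed feature.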 Particulars: 635 nm fluorescence, higher = more signal.
Experiment [12] in a line: ATP-based viability of Huh7 replicon cells – cell-based, CellTiter-Glo luminescence, basal, 48 h, cytotoxicity control for HCV replication inhibitor project, primary screen (AID 1143).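 Also: Huh7 hepatoma cells carrying a hepatitis C replication reporter with no stimulus; test concentration not given here.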 To be noted: higher = more signal, called active from +8 up or from −8 down. Background: In antiviral work, replicon cells carry a viral genome segment that copies itself.
The nature of experiment [13]: Pseudomonas biofilm growth suppression – PAO1 strain, BacTiter-Glo luminescence, LB-PBS, primary screen (AID 1144). To be noted: P. aeruginosa PAO1 biofilm, 12 h, higher = more signal.
The nature of experiment [14]: basal CRE-LacZ reporter activity in PC12 – cell-based, unstimulated, primary screen (AID 1145). To be noted: no forskolin, luminescence, 4.5 h, higher = more signal, called active from +8 up or from −8 down.
Experiment [15] in a line: forskolin-driven CRE-LacZ activity in PC12 – cell-based, CRE-LacZ reporter, forskolin-stimulated, primary screen (AID 1146).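 Also: PC12 cells with 6xCRE LacZ reporter stimulated by forskolin 10 µM; beta-galactosidase reporter signal reflecting CREB driven transcription.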 To be noted: luminescence, 4.5 h, higher = more signal, called active from +8 up or from −8 down.
Experiment [16] addresses Streptavidin (Streptomyces avidinii) (UniProt P22629). Description: compounds binding control protein streptavidin – biophysical, small-molecule microarray, 635/667 nm fluorescence, artefact control for SMM compound annotation, primary screen (AID 1147).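 Also: signal reflects streptavidin binding to arrayed compounds as a control protein.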 To be noted: higher = more signal.
The nature of experiment [17]: probe aInhba binding on compound microarray – biochemical, small-molecule microarray, 635/667 nm fluorescence, primary screen (AID 1148).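 Also: score merges 667nm spot fluorescence with signal-to-noise for antibody binding to printed compounds.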 To be noted: higher = more signal.
For experiment [18], the target named is Torsin-1A (Homo sapiens) (UniProt O14656). Put plainly: TOR1A wild-type binding on microarray – cell lysate, small-molecule microarray, lysate, 635/667 nm, primary screen (AID 1149). To be noted: COS7 hTOR1A-WT lysate, 635 nm fluorescence, higher = more signal.
Sequence of Torsin-1A (Homo sapiens) (O14656 whole entry, looked up): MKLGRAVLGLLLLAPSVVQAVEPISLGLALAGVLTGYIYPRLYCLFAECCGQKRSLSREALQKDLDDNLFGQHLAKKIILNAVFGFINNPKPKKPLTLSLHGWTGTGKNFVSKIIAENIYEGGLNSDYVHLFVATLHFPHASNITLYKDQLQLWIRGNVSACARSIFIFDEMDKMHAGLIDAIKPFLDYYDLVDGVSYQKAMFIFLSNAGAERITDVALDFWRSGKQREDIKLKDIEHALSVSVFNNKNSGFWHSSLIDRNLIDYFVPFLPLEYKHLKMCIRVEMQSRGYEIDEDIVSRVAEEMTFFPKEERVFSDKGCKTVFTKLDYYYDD
For experiment [19] the target is unchanged. Description: torsin A mutant lysate binding on microarrays – cell lysate, small-molecule microarray, COS7 lysate, 635/667 nm fluorescence, primary screen (AID 1150).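 Also: score pools 667 nm emission and signal to noise measuring lysate protein binding.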 Particulars: COS7 hTOR1A mutant lysate, 635 nm fluorescence, higher = more signal.
Experiment [20] has as its system Sonic hedgehog protein (Shh). Put plainly: Sonic hedgehog microarray binding compounds – biochemical, small-molecule microarray, 635/667 nm fluorescence, primary screen (AID 1151).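 Also: Shh protein binding to compounds spotted on small-molecule microarray slides; score combines spot fluorescence intensity with signal-to-noise across triplicate slides.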 To be noted: 635 nm fluorescence, higher = more signal.

Sequence of Streptavidin (Streptomyces avidinii) (P22629 whole entry, looked up): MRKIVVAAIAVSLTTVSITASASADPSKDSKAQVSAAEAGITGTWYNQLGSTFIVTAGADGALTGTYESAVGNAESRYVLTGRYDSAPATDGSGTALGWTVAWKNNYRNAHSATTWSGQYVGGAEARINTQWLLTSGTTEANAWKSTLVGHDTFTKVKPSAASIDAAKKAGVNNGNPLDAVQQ
Sequence of Fibroblast growth factor 2 (Homo sapiens) (P09038 whole entry, looked up): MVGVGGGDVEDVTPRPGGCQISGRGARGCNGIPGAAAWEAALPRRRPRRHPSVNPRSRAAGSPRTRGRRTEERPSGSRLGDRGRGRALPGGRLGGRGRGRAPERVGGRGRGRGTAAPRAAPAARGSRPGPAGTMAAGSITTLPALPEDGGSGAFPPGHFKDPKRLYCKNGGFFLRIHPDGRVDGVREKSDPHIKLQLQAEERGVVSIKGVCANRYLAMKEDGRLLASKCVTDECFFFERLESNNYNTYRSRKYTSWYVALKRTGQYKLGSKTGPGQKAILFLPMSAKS

On to `COc1cccc([C@H]2Oc3ccc(OC)cc3C(=NO[C@@H](C)c3cn([C@H](CO)Cc4ccccc4)nn3)[C@@H]2O)c1`, for which the composite z-score in [1] was -2.13; in experiment [2] it was -0.92; in [3], -0.104; in [4], 0.778; in experiment [5] it was -0.476; in experiment [6], 0.109. Moreover, the composite z-score is 0.102 in experiment [8]; 0.305 in [9]; -0.353 in experiment [11]; 0.326 in experiment [16]; -0.0986 in experiment [17]; -0.44 in [18]. The composite z-score was -0.137 in [19] and -0.243 in experiment [20]. The z-score in experiment [7] is -1.09; in experiment [10], -0.0592 (inactive); in experiment [12], -0.404 (inactive); in experiment [13] it was 0.0128 (inactive); in experiment [14] it was 6.77 (inactive); in experiment [15] it was 0.661 (inactive).
With `CCOC(=O)NN=C1C[C@@H](O)[C@@H](O)[C@@H]2[C@@H]3C(=O)N(c4cccc(Oc5ccccc5)c4)C(=O)[C@@H]3CC[C@@H]12`, the composite z-score in experiment [1] is -0.103; in [2], 0.45; in [3], 0.0767; in experiment [4], 0.681; in [5], -0.445; in [6] it was -0.248. Moreover, the composite z-score in experiment [8] was -0.318; in experiment [9] it was 0.327; in experiment [11], 0.0449; in [16], -0.343; in experiment [17], -0.178; in [18] it was 0.986. Also, the composite z-score in experiment [19] was 0.139; in experiment [20], -0.438. Further, the z-score in [7] is -0.44; in [10], 0.607 (inactive); in experiment [12], -1.49 (inactive); in experiment [13], 0.362 (inactive); in experiment [14], -0.201 (inactive); in experiment [15], -0.252 (inactive).
Take `CCCCC#C[C@@H]1C=C[C@H](Oc2ccc(C(=O)OC)cc2)[C@@H](COC(=O)OCC)O1`: the composite z-score was 0.516 in experiment [1]; 0.459 in experiment [2]; -0.0377 in experiment [3]; 0.531 in [4]; 0.974 in experiment [5]; 0.585 in experiment [6]. Besides, the composite z-score in [8] is 0.309; in experiment [9], 0.276; in experiment [11], 0.769; in [16], 0.25; in experiment [17], -0.128; in [18], 0.346. The values for the composite z-score in experiment [19] and in experiment [20] were 0.358 and 1.12, respectively. For the same molecule, the z-score in experiment [7] was -0.896; in experiment [10], -3.64 (inactive); in experiment [12], -4.3 (inactive); in experiment [13] it was 0.0612 (inactive); in experiment [14] it was 0.291 (inactive); in experiment [15], 1.13 (inactive).
Turning to `CO[C@H]1COC(=O)CC=C[C@@H](C)[C@H](OC)COC(=O)CCC[C@@H]1C`, the composite z-score in experiment [1] was 0.165; in experiment [2], -0.289; in [3], -0.735; in experiment [4], -0.511; in experiment [5], 0.776; in experiment [6] it was 1.15. Moreover, the composite z-score in [8] is 0.945; in experiment [9], -0.173; in experiment [11] it was -0.0494; in experiment [16] it was 0.0616; in [17], -0.153; in experiment [18], 1.89. Moreover, the composite z-score in [19] is 0.33; in [20], 1.18. Further, the z-score in [7] is -0.738; in experiment [10], 1.09 (inactive); in [12], -0.127 (inactive); in [13], -0.913 (inactive); in experiment [14], -0.482 (inactive); in [15] it was 0.0877 (inactive).
For `CCOC(=O)[C@H](CC(C)C)NC(=O)CCC1CC(OC(=O)NCc2cccc3ccccc23)CC2(CCCC(COC(=O)NCCOc3ccccc3)O2)O1` (stereo not given in full), the composite z-score worked out at 0.907 in experiment [1]; 1.15 in experiment [2]; 0.0968 in [3]; 0.959 in experiment [4]; 0.776 in [5]; 0.373 in [6]. In addition, the composite z-score in experiment [8] stood at 0.741; in [9], 0.537; in [11] it was 0.746; in experiment [16], 0.628; in experiment [17], 0.0248; in [18], 0.236. Also, the composite z-score was determined as 0.117 in [19] and 0.805 in experiment [20]. Further, the z-score in experiment [7] is 1.07; in experiment [10] it was 0.546 (inactive); in experiment [12] it was -0.248 (inactive); in experiment [13], -0.477 (inactive); in experiment [14], -0.526 (inactive); in experiment [15], -0.519 (inactive).
